Screening data deposited in PubChem by National Center for Advancing Translational Sciences (NCATS).
DT40 TDP1 CPT = growth inhibition of DT40 Tdp1-/-;hTDP1 cells with camptothecin (screen for TDP1 inhibitors) | AID 686979 | Potency, µM (top dose mostly 46.2 µM), hits mostly inhibitors | actives 12% (n = 420,000) | chicken DT40 Tdp1-/-;hTDP1 cells + 20 nM CPT, ATP luminescence, 48 h; further: nearly all actives have a fitted effect of over 55% in size
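Chicken DT40 Tdp1-/- cells complemented with human TDP1, 400 cells/well, exposed to compounds plus 20 nM camptothecin for at least 48 h at 37 C; viability read as ATP content by CellTiter-Glo luminescence.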
HT1080-NT tox = kills 2HG-producing HT-1080-NT fibrosarcoma cells | HT-1080-NT fibrosarcoma viability, CellTiter-Glo ATP luminescence, 48 h | Potency, µM (highest dose often 46.1 µM), most hits filed as cytotoxic | actives 1.6% (n = 360,000);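 further: NT is the 2HG producing partner of a matched IDH1 knockdown line; nearly all actives have a fitted effect of over 55% in size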
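Luminescent CellTiter-Glo readout after 48 hours of compound exposure at 37 degrees C defined viability of HT-1080-NT cells. Activity was normalized to DMSO wells and cell-free media wells; concentration-response curves were fitted and assigned curve classes.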
HT1080 IDH1KD tx = kills HT-1080 cells with IDH1 knockdown; Potency, µM (highest dose often 46.1 µM), most hits filed as cytotoxic; actives 2% (n = 360,000); HT-1080 IDH1 knockdown viability, ATP luminescence, 48 h
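Luminescent ATP read-out (CellTiter-Glo, 10 min at room temperature) after 48 h compound exposure at 37 °C gave viability of IDH1-knockdown HT-1080 cells. Activity was normalised to DMSO and cell-free wells, then fitted as concentration-response curves.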
DT40 TDP1 no CPT = qHTS for Inhibitors of human tyrosyl-DNA phosphodiesterase 1 (TDP1): qHTS in cells in absence of CPT; Potency, µM (highest dose often 46.2 µM), usual class: inhibitors; DT40 Tdp1-/- hTDP1 cells, no CPT, ATP luminescence, 48 h; actives 15% (n = 420,000); further: nearly all actives have a fitted effect of over 55% in size
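Luminescent ATP content (CellTiter-Glo) served as the growth readout. Knockout chicken DT40 cells expressing human TDP1 were exposed to compounds without camptothecin for a minimum 48 hr at 37 °C.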
IL1B secr inh = inhibitors of inflammasome signaling (IL-1 beta secretion); THP-1 LPS/ATP IL-1B secretion, AlphaLISA, 16 h; stronger effect = lower value; activity change, % at 57.5 µM; actives 4.7% (n = 360,000); in the data active means activity change below about -50%; inconclusive means mostly about -30% to -49%
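Secreted IL-1B measured by AlphaLISA bead assay after 16 h compound exposure of THP-1 cells; compounds (final up to 57.5 uM) added 1 h before LPS (250 ng/mL) and ATP (1.25 mM) stimulation; lower signal means less secretion.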
Of the large screens only hits and unclear results are named; the others gave an inactive call. Hits are enriched below; roughly 19% of the tested compounds scored in any of these assays. Unless noted, the call rests on the fitted dose curve; in most records, active means well fitted curve in the direction sought with a large enough effect; inconclusive means small, poorly fitted or top-dose-only effect, or another doubt; inactive means no such curve, though single readings can be large; an effect the other way counts as inactive or inconclusive.

CC(C)S(=O)(=O)c1csc(C(=O)Nc2ccc(F)cc2)c1N	DT40 TDP1 CPT 20.6µM, HT1080-NT tox inconclusive, HT1080 IDH1KD tx inconclusive, DT40 TDP1 no CPT inconclusive
Cc1nn2c(NCCOCCO)c3c(nc2c1-c1ccccc1)CCCC3	DT40 TDP1 no CPT inconclusive, IL1B secr inh inconclusive
C#CCN(CC=C)C(=O)c1ccc(OC2CCN(S(=O)(=O)N(C)C)CC2)cc1	DT40 TDP1 CPT inconclusive, HT1080-NT tox inconclusive, DT40 TDP1 no CPT inconclusive
CCc1nc2c(OCc3cccc(Cl)c3)cccn2c1N(C)C(=O)c1ccco1	DT40 TDP1 CPT inconclusive, DT40 TDP1 no CPT inconclusive
O=C(NC1(C(F)(F)F)C(=O)Nc2c1c(=O)[nH]c(=O)n2-c1ccc(F)cc1)c1ccccc1 (centres undefined)	none (no result: HT1080-NT tox, HT1080 IDH1KD tx, IL1B secr inh)
COc1ccc2c(c1)CCC1(C)CC(=O)C=C21 (centres undefined)	none
CCN(c1ccccc1)S(=O)(=O)c1ccc(OC)c(NC(=O)CCc2nc3ccccc3c(=O)[nH]2)c1	DT40 TDP1 CPT 18µM, DT40 TDP1 no CPT 15µM
COc1ccc2cc(CN(CC3CCCO3)C(=O)Nc3ccccc3)c(=O)[nH]c2c1 (centres undefined)	DT40 TDP1 CPT inconclusive, IL1B secr inh inconclusive
O=C(Nc1ccc(-c2nc3cccnc3s2)cc1)c1ccco1	DT40 TDP1 CPT inconclusive, DT40 TDP1 no CPT 13µM
O=C(C1CCCO1)N1N=C(c2ccc(Br)cc2)CC1c1ccco1 (centres undefined)	DT40 TDP1 CPT inconclusive, DT40 TDP1 no CPT 15µM, IL1B secr inh inconclusive
Fc1ccc(-c2nnc(CN3CCN(c4ncc(C(F)(F)F)cc4Cl)CC3)o2)cc1	DT40 TDP1 CPT 13µM, HT1080 IDH1KD tx inconclusive, DT40 TDP1 no CPT 15µM
CC(C)c1ccccc1NC(=S)NC1CCN(Cc2ccccc2)CC1	DT40 TDP1 CPT inconclusive, DT40 TDP1 no CPT inconclusive, IL1B secr inh inconclusive
CCOC(=O)c1ccc(NC(=O)CN2CCCCC2)cc1	none (no result: HT1080-NT tox, HT1080 IDH1KD tx, IL1B secr inh)
COc1ccccc1N1CCN(C(=S)NC(=O)c2ccc([N+](=O)[O-])cc2)CC1	DT40 TDP1 CPT 21µM, DT40 TDP1 no CPT 21µM
CC(C)C(c1nnnn1Cc1ccc2c(c1)OCO2)N1CCN(C)CC1 (centres undefined)	none
COc1ccc(OC)c(-c2csc(NC(=O)C3=NN(c4ccccc4)C(=O)CC3)n2)c1	DT40 TDP1 no CPT 21µM
Cc1ccc(-c2nn(-c3cc(N4CCNCC4)ccc3[N+](=O)[O-])c(=O)c3ccccc23)cc1	DT40 TDP1 CPT 3.66µM, HT1080-NT tox 14.6µM, HT1080 IDH1KD tx inconclusive, DT40 TDP1 no CPT 4.11µM, IL1B secr inh -182.3
Clc1ccc(CNC2CCN(Cc3ccccc3)CC2)cc1	HT1080 IDH1KD tx inconclusive, DT40 TDP1 no CPT inconclusive
Cc1onc(-c2ccccc2)c1C(=O)N1CCN(S(=O)(=O)c2ccccc2Br)CC1	DT40 TDP1 CPT inconclusive, DT40 TDP1 no CPT 14.6µM
COCCN(C(=O)c1ccccc1OC1CCN(S(C)(=O)=O)CC1)C(C)C	DT40 TDP1 no CPT inconclusive
Cc1n[nH]c(=S)n1/N=C/c1c(O)ccc2ccccc12	HT1080 IDH1KD tx inconclusive
CCCC(C)C(=O)Nc1nc(C)c(-c2csc(Nc3ccccc3OC)n2)s1 (centres undefined)	DT40 TDP1 CPT 16µM, DT40 TDP1 no CPT 23µM
CC(=O)C1=C(c2ccc(Cl)cc2)N(C(C)=O)n2c(nnc2C2CCCCC2)S1	DT40 TDP1 CPT 13µM, DT40 TDP1 no CPT inconclusive (no result: HT1080-NT tox, HT1080 IDH1KD tx, IL1B secr inh)
COc1ccccc1-n1c(-c2ccccc2)n[nH]c1=S	HT1080-NT tox inconclusive, HT1080 IDH1KD tx 2.6µM
CC(C)N1C(=O)c2ccccc2NC(=O)C1C(=O)NCc1ccccc1 (centres undefined)	none
CCN(CC)CCNC(=O)c1c2c(nc3ccccc13)C(=O)N(C1CCCCC1)C2	none (no result: HT1080-NT tox, HT1080 IDH1KD tx, IL1B secr inh)
Cc1ccc(NC(=O)c2ccc(N3C(=O)C4CC=C(Cl)CC4C3=O)cc2)cc1 (centres undefined)	DT40 TDP1 CPT inconclusive, DT40 TDP1 no CPT 16µM
CCOC(=O)N1CCC(Nc2c(NCCN3CCN(c4ccccc4F)CC3)c(=O)c2=O)CC1	none
O=C(NCc1ccccc1)c1cc(C2CCCCN2C(=O)c2ccccc2)on1 (centres undefined)	DT40 TDP1 CPT 18µM, DT40 TDP1 no CPT 13µM
CCOc1nc(Nc2ccc(OC)c(Cl)c2)nc(OCC)n1	DT40 TDP1 CPT 18µM, DT40 TDP1 no CPT inconclusive
Cc1c2cnccc2c(C)c2c1c1ccccc1n2CCOC(=O)c1ccccc1	DT40 TDP1 CPT inconclusive, DT40 TDP1 no CPT 11µM (no result: HT1080-NT tox, HT1080 IDH1KD tx, IL1B secr inh)
COc1cc2nc(N3CCCN(C)CC3)nc(N3CCN(C)CC3)c2cc1OC	DT40 TDP1 CPT 14.1µM, DT40 TDP1 no CPT 15.8µM (no result: IL1B secr inh)
